Results from PubChem BioAssay (NCATS).
Inconclusive results are not listed. Calls of active or inactive are those of the source. Calls come from the whole dose curve; as a rule, active = well fitted cell-killing curve with a large enough effect; inconclusive = small, poorly fitted or top-dose-only effect, or effect the other way; inactive = no such curve, though single readings can be large or run the other way.

Columns and labels:
[1] = Quantitative High-Throughput drug screen in 47 multiple myeloma cell lines against the NCATS MIPE library collection: KMS28PE_JCRB cell viability assay (AID 1918983); note: nearly all actives have a fitted effect of over 35% in size; note: potency is the fitted concentration of half-maximal effect
Method in brief: (§1)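 ATP-based CellTiter-Glo luminescence after 48 h drug exposure (37 °C, 5% CO2) of 500 myeloma cells per well. DMSO-only wells set 100% viability, media-only wells 0%; MIPE 4.0 library added by pin tool.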

[2] = Quantitative High-Throughput drug screen in 47 multiple myeloma cell lines against the NCATS MIPE library collection: OCIMY7_PLB cell viability assay (AID 1918987); details: OCI-MY7 myeloma viability, CellTiter-Glo ATP, 48 h; viability (% of DMSO): at 45.8 µM (top of the series); note: potency is the fitted concentration of half-maximal effect; nearly all actives have a fitted effect of over 65% in size
Method in brief: as §1

[3] = Quantitative High-Throughput drug screen in 47 multiple myeloma cell lines against the NCATS MIPE library collection: OCIMY5_PLB cell viability assay (AID 1918988); note: potency is the fitted concentration of half-maximal effect; nearly all actives have a fitted effect of over 65% in size
Method in brief: as §1

[4] = Quantitative High-Throughput drug screen in 47 multiple myeloma cell lines against the NCATS MIPE library collection: OPM1_PLB cell viability assay (AID 1918989); note: nearly all actives have a fitted effect of over 40% in size; note: potency is the fitted concentration of half-maximal effect
Method in brief: as §1

[5] = Quantitative High-Throughput drug screen in 47 multiple myeloma cell lines against the NCATS MIPE library collection: U266_ATCC cell viability assay (AID 1919864); note: nearly all actives have a fitted effect of over 35% in size; note: potency is the fitted concentration of half-maximal effect
Method in brief: as §1

[6] = Quantitative High-Throughput drug screen in 47 multiple myeloma cell lines against the NCATS MIPE library collection: XG6_PLB cell viability assay (AID 1919865); note: nearly all actives have a fitted effect of over 40% in size; note: potency is the fitted concentration of half-maximal effect
Method in brief: as §1

[7] = Quantitative High-Throughput drug screen in 47 multiple myeloma cell lines against the NCATS MIPE library collection: XG1_PLB cell viability assay (AID 1919866); note: nearly all actives have a fitted effect of over 35% in size; note: potency is the fitted concentration of half-maximal effect
Method in brief: as §1

[8] = Quantitative High-Throughput drug screen in 47 multiple myeloma cell lines against the NCATS MIPE library collection: VP6_DJ cell viability assay (AID 1919867); note: nearly all actives have a fitted effect of over 40% in size; note: potency is the fitted concentration of half-maximal effect
Method in brief: as §1

[9] = Quantitative High-Throughput drug screen in 47 multiple myeloma cell lines against the NCATS MIPE library collection: PE2_PLB cell viability assay (AID 1919869); note: nearly all actives have a fitted effect of over 35% in size; note: potency is the fitted concentration of half-maximal effect
Method in brief: as §1

[10] = Quantitative High-Throughput drug screen in 47 multiple myeloma cell lines against the NCATS MIPE library collection: PCM6_Riken cell viability assay (AID 1919870); note: nearly all actives have a fitted effect of over 30% in size; note: potency is the fitted concentration of half-maximal effect
Method in brief: as §1

[11] = Quantitative High-Throughput drug screen in 47 multiple myeloma cell lines against the NCATS MIPE library collection: KMS11_JCRBsus cell viability assay (AID 1919873); note: nearly all actives have a fitted effect of over 50% in size; note: potency is the fitted concentration of half-maximal effect
Method in brief: as §1

[12] = Quantitative High-Throughput drug screen in 47 multiple myeloma cell lines against the NCATS MIPE library collection: KMS34_JCRB cell viability assay (AID 1918985); note: nearly all actives have a fitted effect of over 40% in size; note: potency is the fitted concentration of half-maximal effect
Method in brief: as §1

[13] = Quantitative High-Throughput drug screen in 47 multiple myeloma cell lines against the NCATS MIPE library collection: SKMM1_PLB cell viability assay (AID 1919863); details: SKMM1 myeloma viability, CellTiter-Glo ATP, 48 h; viability: active compounds read low; note: nearly all actives have a fitted effect of over 35% in size; note: potency is the fitted concentration of half-maximal effect
Method in brief: as §1

[14] = Quantitative High-Throughput drug screen in 47 multiple myeloma cell lines against the NCATS MIPE library collection: OPM2_DSMZ cell viability assay (AID 1919872); note: nearly all actives have a fitted effect of over 30% in size; note: potency is the fitted concentration of half-maximal effect
Method in brief: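 Relative luminescence from CellTiter-Glo served as the viability signal, referenced to DMSO-treated (100%) and cell-free medium (0%) controls. Treatment lasted 48 hours at 37C with 500 cells per well.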

[15] = Quantitative High-Throughput drug screen in 47 multiple myeloma cell lines against the NCATS MIPE library collection: L363_DSMZ cell viability assay (AID 1918984); details: L363 myeloma viability, CellTiter-Glo ATP luminescence, 48 h; viability (% of control): at 45.8 µM (top of the series); note: nearly all actives have a fitted effect of over 40% in size; note: potency is the fitted concentration of half-maximal effect
Method in brief: as §1

[16] = Quantitative High-Throughput drug screen in 47 multiple myeloma cell lines against the NCATS MIPE library collection: RPMI8226_ATCC cell viability assay (AID 1919871); note: nearly all actives have a fitted effect of over 30% in size; note: potency is the fitted concentration of half-maximal effect
Method in brief: as §1

[17] = Quantitative High-Throughput drug screen in 47 multiple myeloma cell lines against the NCATS MIPE library collection: KMS28BM_JCRB cell viability assay (AID 1919874); note: nearly all actives have a fitted effect of over 35% in size; note: potency is the fitted concentration of half-maximal effect
Method in brief: as §1

[18] = Quantitative High-Throughput drug screen in 47 multiple myeloma cell lines against the NCATS MIPE library collection: UTMC2_PLB cell viability assay (AID 1919868); details: CellTiter-Glo ATP luminescence, 48 h; viability (% of DMSO control): at 45.8 µM (top of the series); note: nearly all actives have a fitted effect of over 55% in size; note: potency is the fitted concentration of half-maximal effect
Method in brief: as §1

[19] = Quantitative High-Throughput drug screen in 47 multiple myeloma cell lines against the NCATS MIPE library collection: LP1_DSMZ cell viability assay (AID 1918982); note: nearly all actives have a fitted effect of over 35% in size
Method in brief: as §1

O=C(C=Cc1ccc(O)cc1)c1ccc(O)cc1O
active: Potency [1] 23.5 µM | Potency [2] 4.69 µM | Potency [3] 14.8 µM | Potency [4] 20.9 µM | Potency [5] 23.5 µM | Potency [6] 18.7 µM | Potency [7] 16.6 µM | Potency [8] 18.7 µM | Potency [9] 20.9 µM | Potency [10] 16.6 µM | Potency [11] 10.5 µM

Nc1ccc(-c2ccc3ncc4ccc(=O)n(-c5cccc(C(F)(F)F)c5)c4c3c2)cn1
active: Potency [1] 0.0166 µM | Potency [12] 0.0066 µM | Potency [3] 0.0332 µM | Potency [13] 0.0053 µM | Potency [5] 0.372 µM | Potency [14] 0.0059 µM

NC(=O)c1noc([C@H](CCCC2CCCCC2)CC(=O)NO)n1
active: Potency [2] 3.32 µM | Potency [3] 16.6 µM | Potency [4] 23.5 µM | Potency [13] 13.2 µM | Potency [5] 20.9 µM | Potency [6] 23.5 µM | Potency [7] 16.6 µM | Potency [9] 18.7 µM | Potency [10] 16.6 µM | Potency [16] 10.5 µM | Potency [14] 20.9 µM
inactive: Potency [1] | Potency [15] | Potency [17]

COc1ccc(CCN(C)CCCOc2ccc(S(=O)(=O)c3[nH]c4ccccc4c3C(C)C)cc2)cc1OC
active: Potency [1] 16.6 µM | Potency [4] 23.5 µM | Potency [5] 18.7 µM | Potency [9] 18.7 µM | Potency [16] 18.7 µM | Potency [17] 13.2 µM
inactive: Potency [15] | Potency [18] | Potency [14]

COc1ccc(-c2ccc3ncc4c(c3c2)n(-c2ccc(N3CCNCC3)c(C(F)(F)F)c2)c(=O)n4C)cn1
active: Potency [1] 0.0066 µM | Potency [2] 0.0059 µM | Potency [3] 0.0469 µM | Potency [13] 0.526 µM | Potency [5] 0.118 µM | Potency [16] 0.332 µM
inactive: Potency [4]

Cc1cccc(-c2[nH]c(C(C)(C)C)nc2-c2ccc3c(c2)OCO3)n1
active: Potency [1] 20.9 µM | Potency [15] 2.35 µM | Potency [12] 18.7 µM | Potency [3] 14.8 µM | Potency [4] 1.87 µM | Potency [5] 16.6 µM | Potency [6] 2.96 µM | Potency [7] 1.05 µM | Potency [8] 0.743 µM | Potency [18] 0.743 µM | Potency [9] 1.18 µM | Potency [10] 0.833 µM | Potency [16] 16.6 µM | Potency [11] 16.6 µM | Potency [17] 16.6 µM

FC(F)(F)c1ccc(C=Cc2nc(COc3ccc(CCCCn4ccnn4)cc3)co2)cc1
active: Potency [1] 0.132 µM | Potency [15] 0.001 µM | Potency [2] 0.132 µM | Potency [3] 0.0166 µM | Potency [4] 0.187 µM | Potency [18] 0.0833 µM | Potency [10] 0.0118 µM | Potency [11] 0.0235 µM

CO[C@H]1/C=C\O[C@@]2(C)Oc3c(C)c(O)c4c(O)c(c5c(nc6cc(C)ccn65)c4c3C2=O)NC(=O)C(C)=CC=C[C@H](C)[C@H](O)[C@@H](C)[C@@H](O)[C@@H](C)[C@H](OC(C)=O)[C@H]1C
active: Potency [15] 20.9 µM | Potency [3] 16.6 µM | Potency [16] 20.9 µM
inactive: Potency [19] | Potency [7] | Potency [14] | Potency [11] | Potency [17]

CC[C@H](CC#N)OC(=O)N[C@@H](C)c1cccc(NC(=O)Nc2ccc(-c3cnco3)c(OC)c2)c1
active: Potency [1] 1.18 µM | Potency [15] 18.7 µM | Potency [2] 3.72 µM | Potency [3] 3.72 µM | Potency [4] 13.2 µM | Potency [13] 1.18 µM | Potency [5] 1.48 µM | Potency [8] 1.32 µM | Potency [18] 1.18 µM | Potency [9] 4.18 µM | Potency [10] 1.32 µM | Potency [16] 2.64 µM | Potency [11] 0.372 µM | Potency [17] 2.09 µM

CC=C(C(=CC)c1ccc(O)cc1)c1ccc(O)cc1
active: Potency [15] 13.2 µM | Potency [3] 16.6 µM | Potency [6] 18.7 µM | Potency [7] 16.6 µM | Potency [8] 18.7 µM | Potency [9] 20.9 µM | Potency [10] 20.9 µM | Potency [14] 18.7 µM
inactive: Potency [1]

O=C(O)Cc1cccc(OCCCN(Cc2cccc(C(F)(F)F)c2Cl)CC(c2ccccc2)c2ccccc2)c1
active: Potency [1] 23.5 µM | Potency [2] 13.2 µM | Potency [13] 11.8 µM | Potency [7] 20.9 µM | Potency [8] 16.6 µM | Potency [9] 16.6 µM | Potency [10] 18.7 µM | Potency [16] 23.5 µM
inactive: Potency [14]

CC(=O)OCC(=O)[C@@]1(O)CC[C@H]2[C@@H]3CCC4=CC(=O)C=C[C@]4(C)[C@@H]3[C@@H](O)C[C@@]21C
active: Potency [12] 0.209 µM | Potency [13] 0.0074 µM | Potency [11] 0.235 µM
inactive: Potency [1] | Potency [4] | Potency [5] | Potency [7] | Potency [9] | Potency [10] | Potency [14]

CC(C)(O)CC(=O)NCCn1ccc2ncnc(Nc3ccc(Oc4cccc(C(F)(F)F)c4)c(Cl)c3)c21
inactive: Potency [8]
active: Potency [1] 26.4 µM | Potency [12] 23.5 µM | Potency [2] 13.2 µM | Potency [3] 1.18 µM | Potency [13] 23.5 µM | Potency [5] 16.6 µM | Potency [9] 23.5 µM

COc1ccc(C=CC(=O)Nc2ccccc2C(=O)O)cc1OC
active: Potency [7] 6.62 µM | Potency [9] 14.8 µM
inactive: Potency [1] | Potency [12] | Potency [4] | Potency [10] | Potency [16] | Potency [14]

CCC=CC[C@H]1C(=O)CC[C@@H]1CC(=O)OC
inactive: Potency [1] | Potency [15] | Potency [12] | Potency [4] | viability [13] 144% | Potency [6] | Potency [7] | Potency [10] | Potency [14] | Potency [11] | Potency [17]
